Our source for the max response values is PubChem BioAssay AID2314 (National Center for Advancing Translational Sciences (NCATS), 2010).

Among all 300,000 compounds or so, about 37,000 (12%) were called active. Cut-off read from the data, not from the text of the source: active = max response mostly above about 13% (no sharp cut-off); inactive = mostly below about 14%. Only a selection was taken, and actives are over-represented in it overall.

This assay can be described thus: Cycloheximide Counterscreen for Small Molecule Inhibitors of Shiga Toxin. Note: read at 38.3 µM for the half of the compounds with a filed dose; 0% is about no effect. As to conditions: cell reporter, cycloheximide protein synthesis inhibition counterscreen; stronger effect = higher value.
For `CC(C)C[C@@H](CO)N1CCN(Cc2ccc(O)cc2)CCC1=O`, the max response is -1.97% (inactive).

Consider `O=C(O)CSc1nccc2ccccc12`, for which the max response was 2.48% (inactive).

For `COC(=O)C1(C)NC(c2ccccc2OC)C2C(=O)N(c3ccccc3)C(=O)C21` (configuration not stated), the max response is -3.69% (inactive).

For the compound `O=C(Nc1ccccc1)c1ccc(NC(=O)c2cccs2)cc1`, the max response is -4.38% (inactive).

With `CCc1nc2cccnc2n1-c1ccc(C(=O)O)cc1`, the max response was -1.63% (inactive).

For `Cc1ccc(C)c(NC(=O)c2ccc(OC(=O)c3ccco3)cc2)c1`, the max response is 12.4% (inactive).

In the case of `O=C(c1ccco1)N1CCN(CCOc2ccccc2)CC1`, the max response is 9.67% (inactive).

Regarding `CC1=C(/C=C/C(C)=C/C=C/C(C)=C/C=C/C=C(C)/C=C/C=C(C)/C=C/C(=O)[C@]2(C)C[C@@H](O)CC2(C)C)C(C)(C)C[C@H](O)C1`, the max response is 9.8% (inactive).

As to `CN1CCN(S(=O)(=O)c2cccc(C(=O)O)c2)CC1`, the max response is -8.28% (inactive).

As for `NS(=O)(=O)c1ccc(CNC(=O)c2ccc(Cl)cc2[N+](=O)[O-])cc1`, the max response was -0.486% (inactive).

Regarding `Brc1cccc(-c2nnc3n2CCC3)c1`, the max response was -1.45% (inactive).

Turning to `CC1=C(C)CC(C(=O)NC(C)CCc2ccccc2)C(C(=O)O)C1` (configuration not stated), the max response is 12.4% (inactive).

As for `Cc1nn(-c2ccc([N+](=O)[O-])cc2)c(N)c1-c1ccccc1`, the max response is 38.2% (active).

Take `CC(C)(C)C1CCC(C(=O)Nc2cccnc2)CC1` (configuration not stated): the max response was -2.39% (inactive).

Regarding `COc1ccc(/C=C/C(=O)c2ccc(OC)cc2O)cc1`, the max response is 41.2% (active).

Regarding `CC(C)OCCCNC(=S)N1CCC(C(=O)c2ccc3c(c2)OCCO3)CC1`, the max response is -2.67% (inactive).

Regarding `CCOC(=O)c1cn(Cc2cccc(C)c2)nn1`, the max response is -0.759% (inactive).

Regarding `CC(C)[C@@H]1COC(c2cccc(C3=N[C@H](C(C)C)CO3)c2)=N1`, the max response was 33.7% (active).

For `c1ccc(CCc2nc(-c3ccncc3)no2)cc1`, the max response is 30.3% (active).

For the compound `NNC(=O)c1nnn(-c2nonc2N)c1CN1CCCC1`, the max response was -0.43% (inactive).

Consider `CCCCCc1ccc(-c2ccc(OCC)cc2)nc1`, for which the max response was 15.6% (active).

Regarding `COc1ccc(NC(=O)c2cc([N+](=O)[O-])ccc2NC(=O)CNC2CCCCC2C)c(OC)c1` (configuration not stated), the max response is -4.84% (inactive).

Consider `COCCCNc1nc2c(-c3cccc(C(F)(F)F)c3)nnn2c2ccccc12`, for which the max response is -2.05% (inactive).

For the compound `CCOC(=O)CSc1nc2ccc(C)cc2n2cnnc12`, the max response is 7.14% (inactive).

With `Cc1ccnc(NC(=O)CCC(=O)N(CC(=O)NCCc2ccccc2)Cc2cccs2)c1`, the max response is -8.74% (inactive).

For `CCOC(=O)c1c(S(=O)(=O)Nc2ccc(CN3CCC(C)CC3)cc2)c(C)n(C)c1C`, the max response is -1.22% (inactive).

Take `OCCC#Cc1ccc(CN2CCN(Cc3ccsc3)C(CCO)C2)cc1` (configuration not stated): the max response was 11.5% (inactive).

For `CN1CCC(=O)N([C@H](CO)Cc2ccccc2)CC1`, the max response is 1.38% (inactive).

With `COc1ccc(-c2nn(C)c(=O)c3ccccc23)cc1CNC(=O)C1CCCCC1`, the max response is -2.76% (inactive).

In the case of `CC1=C(C(N)=O)C(c2ccc(F)cc2)n2nc(CCCO)nc2N1` (configuration not stated), the max response is 5.22% (inactive).

Take `Cc1cccc(-n2cc(CN3CCN(C(=O)c4ncn[nH]4)CC3)c(-c3cccc(F)c3)n2)c1`: the max response is 20.6% (active).

In the case of `O=C1CSc2ccc(S(=O)(=O)NCc3ccccc3)cc2N1`, the max response is 7.11% (inactive).

`c1ccc(-n2nc3ccccc3n2)cc1`: the max response was 10.4% (inactive).

In the case of `C=CCOc1ccc(/C=C2/C(=O)ON=C2C)cc1OCC`, the max response was -0.862% (inactive).

`CC(=O)N1C(C)c2ccccc2C(C)(C)CC12CCCCC2` (configuration not stated): the max response is -1.42% (inactive).

In the case of `Nc1ccc(-c2nnc(-c3ccc(-c4ccccc4)cc3)o2)cc1`, the max response was 58% (active).

As to `O=C(c1cccnc1)N(c1cc2sc(=O)oc2c2ccccc12)S(=O)(=O)c1ccccc1`, the max response is -2.05% (inactive).

For the compound `CC(=O)c1cnc(SCCN2C(=O)c3ccccc3C2=O)nc1C`, the max response was 6.2% (inactive).

Regarding `COCCNc1nc(N)c([N+](=O)[O-])c(N2CCCCCC2)n1`, the max response was 3.03% (inactive).

`C[n+]1ccc(/C=C/c2c[nH]c3ccccc23)cc1`: the max response was 0.857% (inactive).

Consider `O=C(NC1CCN(C(=S)Nc2ccc(Cl)cc2)CC1)C1CCCCC1`, for which the max response is -3.84% (inactive).

As to `FC(F)(F)c1cccc(NC(=S)Nc2cccc(Cl)c2)c1`, the max response was -2.33% (inactive).

`CC(=O)C1C(c2ccc(Cl)cc2)NC(=O)NC1(O)C(F)(F)F` (configuration not stated): the max response was -2.92% (inactive).

As for `COc1cc(C(=O)Nn2c(CC(C)C)nc3ccccc3c2=O)cc(OC)c1OC`, the max response is -3.7% (inactive).

With `O=C1NCC(=O)N(Cc2ccccc2)/C1=C/c1ccccc1`, the max response is -7.39% (inactive).

`O=C(NC1CC1)C(Cc1ccccc1)NS(=O)(=O)c1ccccc1F` (configuration not stated): the max response was -2.2% (inactive).

Take `Nc1nc(SCCOc2ccccc2)n[nH]1`: the max response is 10.5% (inactive).

As to `O=C(C1=C(O)C(=O)N(CCOCCO)C1c1ccccn1)c1cccs1` (configuration not stated), the max response was 15.5% (active).

`CC(C)(C)c1cc[n+](-c2[nH]c(=O)sc2/C=N/N=C(\[O-])c2ccccc2)cc1`: the max response is 25.7% (active).

For the compound `CCOC(=O)C(C(=O)OCC)C(C#N)c1ccccc1` (configuration not stated), the max response was -1.71% (inactive).

On to `COc1cccc(NC(=O)[C@H](Cc2c[nH]c3ccccc23)NC(=O)[C@@H]2Cc3ccccc3CN2)c1`, for which the max response was 8.96% (inactive).

On to `CCOC(=O)C(C)n1cnc2c(nnn2-c2ccc(F)cc2)c1=O` (configuration not stated), for which the max response was 8.68% (active).

With `NS(=O)(=O)c1ccc2nc(NC(=O)C3=COCCO3)sc2c1`, the max response is 31% (active).

Consider `CC(C)(C)OC(=O)NCCCCCC(=O)N/N=C/c1coc2ccccc2c1=O`, for which the max response is 37.7% (active).

`COc1ccc(NC(=O)c2sc(N3CCOCC3)nc2-c2ccccc2)c(OC)c1`: the max response is -2.89% (inactive).

For the compound `Cn1c(=NC(=O)c2ccc3c(c2)OCCO3)sc2cc(S(C)(=O)=O)ccc21`, the max response was 3.13% (inactive).

In the case of `Cc1cc(=O)n2nc(N3CCCC(C(=O)NCc4ccc(Cl)cc4)C3)sc2n1` (configuration not stated), the max response is -2.2% (inactive).

In the case of `O=C(c1ccccc1)N1CCN(C(=O)c2cc3nc(-c4ccccc4)cc(C(F)(F)F)n3n2)CC1`, the max response is -1.97% (inactive).

As for `COc1ccccc1CCNC(=O)c1c(C)nn(CC(C)C)c1Cl`, the max response is 39% (active).

Regarding `COc1ccc(S(=O)(=O)Nc2cccc3cccnc23)c(N)c1`, the max response is 23.5% (inactive).

Consider `CCn1c(SCCC(C)C)nnc1-c1c[nH]c2ccccc12`, for which the max response was -5.75% (inactive).

Take `Cc1cccc(C)c1NC(=S)N(Cc1cccnc1)Cc1ccccc1Cl`: the max response was -3.98% (inactive).

On to `O=S(=O)(/N=C(/Nc1ccccn1)c1ccccc1)c1ccc(Cl)cc1`, for which the max response was 15.2% (active).

With `O=C(Nc1nc(-c2ccncc2)cs1)C1COc2ccccc2O1` (configuration not stated), the max response is -3.21% (inactive).

On to `Cc1ccc(CN2C(=O)N/C(=C/c3cc(C)n(-c4ccccn4)c3C)C2=O)cc1`, for which the max response is 33.6% (active).

Regarding `CCCCC(C(=O)NC(C)(C)C)N(Cc1ccccc1)C(=O)c1snc(C(N)=O)c1N` (configuration not stated), the max response is -0.829% (inactive).

In the case of `CCNCc1cc2cc(C)ccc2[nH]c1=O`, the max response was 4.83% (inactive).

With `CC(C)C[C@H](NC(=O)N1CC(=O)Nc2ccccc21)C(=O)N[C@H](Cc1ccccc1)C(=O)O`, the max response is -1.39% (inactive).

As for `COc1cc(C(=O)OCC(=O)NC(C)CCc2ccccc2)cc(OC)c1OC` (configuration not stated), the max response is -8.18% (inactive).

Consider `O=C(CC1C(=O)NCCN1C(=O)c1ccc([N+](=O)[O-])cc1)Nc1cccc(Cl)c1` (configuration not stated), for which the max response is 5.86% (inactive).

In the case of `O=C(CN1C(=O)/C(=C/c2ccccc2F)Sc2ccccc21)NCc1cccnc1`, the max response was 8.85% (inactive).

For `CC(C)CC(O)C1CCN(C(=O)CCc2nnc(-c3ccc4c(c3)OCO4)o2)CC1` (configuration not stated), the max response was 13.8% (inactive).

On to `CC1=CCC2C(=O)N(c3cccc(C(=O)NC(C)c4ccccc4)c3)C(=O)C2C1` (configuration not stated), for which the max response was -2.5% (inactive).

Consider `COc1cc(/C=N\NC(=O)CNC(=O)c2cccc([N+](=O)[O-])c2)ccc1O`, for which the max response was 2.84% (inactive).

As for `Clc1ccc(Nc2nc(-c3cccs3)cs2)nc1`, the max response was 37.5% (active).

Regarding `Cc1cccc(-c2noc(-c3ccc(F)cc3)n2)c1`, the max response was 70.7% (active).

On to `Cc1cc(C)nc(SCC(=O)c2ccc(Cl)cc2)n1`, for which the max response was 2.56% (inactive).

Take `CC1CCN(C(=O)CN(c2ccc(Oc3ccccc3)cc2)S(C)(=O)=O)CC1`: the max response was 0.761% (inactive).

For the compound `O=C(CSC1=NCCS1)Nc1nc(-c2ccccc2)cs1`, the max response was 35.3% (active).

In the case of `CSc1ccccc1NC(=O)CN(C)CC(=O)Nc1ccc(Cl)cc1[N+](=O)[O-]`, the max response was 7.28% (inactive).

In the case of `CCCCn1c(-c2cccc(C)c2)nc2cc3[nH]c(=O)c(C(C)C)nc3cc21`, the max response was 8.65% (inactive).

`CCn1ccnc1CNC(=O)CC1C(=O)NCCN1Cc1ccc(F)cc1Cl` (configuration not stated): the max response was 8.96% (inactive).
